PubChem BioAssay AID588342 (National Center for Advancing Translational Sciences (NCATS), 2011)
The campaign covered roughly 360,000 compounds. About 25,000 (6.9%) were called active. Not shown: some 9% with an inconclusive outcome. Calls come from the whole dose curve; as a rule, active = well fitted inhibition curve with a large enough effect; inconclusive = small, poorly fitted or top-dose-only effect; inactive = flat fitted curve, though single readings scatter. The list comes from a sample in which actives are over-represented; it also holds similar structures and randomly drawn compounds. A call without a number means that no potency is given here.

biological target: Luciferin 4-monooxygenase (Photinus pyralis) (UniProt P08659); assay: qHTS profiling assay for firefly luciferase inhibitor/activator using purifed enzyme and Km concentrations of substrates (counterscreen for miR-21 project); conditions: purified FLuc, luminescence inhibition; series mostly up to 57.5 µM; note: nearly all actives have a fitted effect of over 55% in size
Sequence (P08659 whole entry, looked up): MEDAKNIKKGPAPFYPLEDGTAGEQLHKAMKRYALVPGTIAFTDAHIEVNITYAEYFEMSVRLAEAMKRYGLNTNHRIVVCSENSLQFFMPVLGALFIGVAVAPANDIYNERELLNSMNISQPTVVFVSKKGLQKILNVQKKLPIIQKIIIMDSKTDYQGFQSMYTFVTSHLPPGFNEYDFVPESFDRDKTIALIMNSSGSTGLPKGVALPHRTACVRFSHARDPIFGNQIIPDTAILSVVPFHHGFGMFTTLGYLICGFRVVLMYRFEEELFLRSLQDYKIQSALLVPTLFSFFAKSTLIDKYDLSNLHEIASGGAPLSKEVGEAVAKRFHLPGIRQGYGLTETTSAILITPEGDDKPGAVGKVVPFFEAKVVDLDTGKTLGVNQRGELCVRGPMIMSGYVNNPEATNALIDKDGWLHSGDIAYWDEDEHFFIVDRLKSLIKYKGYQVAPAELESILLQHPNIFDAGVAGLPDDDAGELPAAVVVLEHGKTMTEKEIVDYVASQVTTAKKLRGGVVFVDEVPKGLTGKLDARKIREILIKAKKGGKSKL
Outline: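 Purified P. pyralis luciferase, 10 nM final, with Km-level 10 uM D-luciferin and 10 uM ATP in 50 mM Tris acetate pH 7.5, 10 mM Mg acetate, 0.01% Tween-20, 0.05% BSA; 6-point qHTS titration about 60 µM downward; luminescence read.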
Potency is the fitted concentration of half-maximal effect.

Compound | Potency
COCCNC(=S)N1CCC(NC(=O)C23CC4CC(CC(C4)C2)C3)CC1 | inactive
N#Cc1ccc(OCc2nnc(-c3ccc([N+](=O)[O-])cc3)o2)cc1 | inactive
COc1ccc(NC(=O)COC(=O)c2n[nH]c3ccccc23)c(OC)c1 | inactive
CCCN(CC1CC1)C(=S)NC(=O)c1ccccc1Br | inactive
CC(=O)NCCC(=O)Nc1nc(C)c(Cc2ccc3c(c2)OCO3)s1 | inactive
O=S(=O)(Nc1cccc(-n2cnnn2)c1)c1cnc(Cl)c(Cl)c1 | inactive
Cc1ccc(NC(=O)C2CCCN2S(=O)(=O)c2cccc3cccnc23)c(C)c1 (stereo unspecified) | inactive
O=S(=O)(Nc1cccc(-c2ccc(N3CCOCC3)nn2)c1)c1ccc(Cl)c(Cl)c1 | 5.36 µM (active)
COc1cc(NC(=O)c2ccc3c(c2)OCO3)ccc1NC(=O)c1cccs1 | 10.7 µM (active)
COC(=O)c1c(NC(=O)c2cc(=O)c3c(C)cc(C)cc3o2)sc2c1CCCC2 | inactive
O=C(COC(=O)Cn1[nH]c(=O)c2ccccc2c1=O)Nc1ncc(Cl)cc1Cl | inactive
CC(C)=C1SC(N2CCN(c3cccc(C)c3)CC2)=NC1=O | inactive
CCC1CCCCN1C(=S)Nc1ccc(S(=O)(=O)Nc2ncccn2)cc1 (stereo unspecified) | inactive
CCc1ccc(CNC(=O)C2CCN(c3nn4cc(-c5ccc(F)cc5)nc4s3)CC2)cc1 | inactive
COc1cccc(OC)c1OCCN1CCN(C(=O)c2ccco2)CC1 | inactive
C=CCn1c(C)cc(C2=NNC(=NCC)SC2)c1C | 0.151 µM (active)
COc1ccccc1/C=C/C(=O)NC(=S)N1CCOCC1 | 12 µM (active)
CSc1ccccc1NC(=O)COC(=O)CCCOc1ccc(C)cc1 | inactive
COc1ccc(NC(=O)CSc2ncnc3[nH]ncc23)cc1 | inactive
Cc1cccc(N2CCN(c3c(CN4CCCC4)c(=O)oc4ccccc34)CC2)c1C | inactive
Cc1nonc1C1CCCN1C(=O)c1cc(COc2cccc(C(F)(F)F)c2)on1 (stereo unspecified) | inactive
CCCCN(CCCNC(=O)c1cc(Nc2ccccc2OC)nc2ccccc12)c1ccccc1 | inactive

Compound | Potency
COc1cc(SC)ccc1C(=O)Nc1cc(C)ccn1 | 1.35 µM (active)
CCOc1ccc(C(=O)Nc2ccc3nc4c(c(Nc5ccccc5OC)c3c2)CCCC4)cc1 | inactive
CCOc1[nH]n(-c2ccc(Cl)cc2)c(=O)c1C=Nc1ccc(O)cc1 | inactive
CC(C)c1ccc(-c2noc(C3CCCN(S(C)(=O)=O)C3)n2)cc1 (stereo unspecified) | 19 µM (active)
N/C(=N\OC(=O)c1ccc([N+](=O)[O-])cc1)c1ccccn1 | 0.601 µM (active)
Cc1cc(C)cc(NC(=O)c2cnc3sc(N4CCCC4)nn3c2=O)c1 | inactive
COc1ccc2[nH]c(C(=O)N3CCN(C)CC3)c(C)c2c1 | inactive
COc1ccc(Br)cc1C(=O)Nc1cccc(C)c1C | inactive
Cc1ccc(C)c(NC(=O)CN(C)C(=O)c2ccc3ncsc3c2)c1 | inactive
Cc1cc(N)n2nc(-c3ccc(C(C)(C)C)cc3)cc2n1 | 0.601 µM (active)
COc1ccc(CNC(=O)c2ccc(Br)s2)cc1OC | inactive
COc1ccc(NC(=O)CCc2nnc3n(CC(C)C)c(=O)c4ccccc4n23)cc1OC | inactive
CC(C)(C)C(=O)Nc1ccc(-c2cn3cccnc3n2)cc1 | 7.57 µM (active)
COc1ccc(N2CCN(C(=O)c3c(C)oc4nc(C)nc(N5CCCC5)c34)CC2)cc1 | inactive
CCOc1ccccc1C(=O)Nc1ccc2c(c1)N(C)C(=O)c1ccccc1S2 | inactive
COc1ccccc1CNC(=O)C(=O)NCC(c1cccs1)S(=O)(=O)c1cccs1 (stereo unspecified) | inactive
COc1ccccc1C(=O)NCCC(=O)N(C)Cc1cccnc1 | inactive
CC(C)Oc1ccc(CNC(=O)C2CCN(c3nc4ccccc4n(C)c3=O)CC2)cc1 | inactive
COc1ccc2c(C)c(CCC(=O)NC3CC3)c(=O)oc2c1C | inactive
CC(C)(C)OC(=O)N/N=C/c1ccc(C(=O)O)cc1 | 19 µM (active)
N#Cc1cccc(OC(=O)c2ccc3c(=O)n4c(nc3c2)CCC4)c1 | inactive
COC(=O)c1ccc(OC(=O)c2cnccn2)cc1 | inactive

Compound | Potency
CCN(CC)CCn1c(/N=C/c2cc(Br)ccc2O)nc2ccccc21 | inactive
Cc1cc(NC(=O)CCS(=O)(=O)c2ccc(F)cc2)no1 | inactive
CCc1cc(=O)oc2c(C)c(OCC(=O)NCCN3CCOCC3)ccc12 | inactive
Cc1ccc(C)n1-c1nnc(N2CCC(C(=O)NCc3ccc(F)cc3)CC2)s1 | inactive
Cn1c(CNC(=O)C(C)(C)C)nc2ccccc21 | inactive
O=C(Nc1ccc(S(=O)(=O)N2CCCCC2)cc1)C1CCN(C(=O)c2ccc(F)cc2)CC1 | inactive
COc1cccc(NC(=O)c2ccccc2SC)c1 | inactive
Nc1ccccc1Sc1cc(Cl)nnc1Cl | inactive
CCOC(=O)c1c(C)oc2nc(C)nc(N3CCN(c4ccc(OC)cc4)CC3)c12 | inactive
CC(=N\NC(=O)c1cc(Br)ccc1O)/C(=N/O)C(=O)Nc1ccccc1 | 15.1 µM (active)
Cc1ccc(Nc2nc(-c3sc(NC(=O)c4ccccc4)nc3C)cs2)cc1 | 12 µM (active)
O=C(c1ccc(Cl)c([N+](=O)[O-])c1)N1CCN(c2ccccc2)CC1 | inactive
O=S(=O)(Nc1ccc(-n2cnnn2)cc1)c1ccc(Cl)cc1 | inactive
CCS(=O)(=O)N1CCc2cc(C(=O)NCc3ccc(OC)cc3)ccc21 | inactive
N=c1oc2ccccc2cc1C(=O)NCc1ccccc1 | 9.53 µM (active)
O=C(N/N=C/c1cccc(OCc2ccccc2)c1)c1ccc(Br)o1 | 21.3 µM (active)
Cc1cc(/C=C2\SC(=Nc3ccc(N4CCOCC4)cc3)N(C)C2=O)c(C)n1-c1cccnc1 | inactive
CCN(CC)C(=O)CSc1nc2cc3c(cc2c(=O)n1CCCC(=O)NCc1ccc2c(c1)OCO2)OCO3 | inactive
COc1ccc2oc(=O)c(C(=O)N3CCCC3)cc2c1 | inactive
Cc1cccc(OCCSc2nc3ccc(NC(=O)COc4ccccc4C)cc3s2)c1 | inactive
CN(C)c1ccnc2sc(C(=O)c3ccccc3)c(N)c12 | 5.36 µM (active)
COc1ccc(/C=N/NC(=O)C2CC2)c(OC)c1OC | inactive
